Source: PubChem BioAssay AID720688 (NMMLSC, 2013)
Calls of active or inactive are those of the source.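 How the source made its calls: active means half-effect concentration at most 10 µM, response change at least 30% across doses, and a curve fit passing quality checks; inactive means the rest.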

Target: Cell division control protein 42 homolog (Homo sapiens) (UniProt P60953)
Assay: Cdc42 wildtype GTP-binding inhibitors, late-stage follow-up, mechanism study for Ras-family GTPase inhibitor project, biochemical, protein source comparison, flow cytometry beads, Bodipy-FL-GTP (AID 720688)
Conditions: GST-Cdc42 beads; protein source 1, at 100 µM (top of the series)

Cell division control protein 42 homolog (Homo sapiens), sequence (P60953 whole entry, looked up): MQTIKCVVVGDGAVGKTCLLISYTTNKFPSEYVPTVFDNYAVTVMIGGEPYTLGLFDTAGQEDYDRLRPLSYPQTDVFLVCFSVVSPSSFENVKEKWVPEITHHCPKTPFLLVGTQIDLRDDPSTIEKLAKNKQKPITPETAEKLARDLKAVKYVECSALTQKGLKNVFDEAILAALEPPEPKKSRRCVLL

Row | SMILES | outcome
1 | CC1(C)Cc2c(sc(NC(=S)NC(=O)c3cccc(N=[N+]=[N-])c3)c2C(=O)O)CO1 | inactive
2 | CC1(C)Cc2c(sc(NC(=S)NC(=O)c3ccc(N=[N+]=[N-])cc3)c2C(=O)O)CO1 | inactive
